Experimental findings from PubChem BioAssay (Tox21) are described below.

“And” between values parts separate entries of the source, which are not always exact repeats. Identical values can stand only once. Inconclusive results are not listed. Where a structure was tested more than once in an assay, its records may differ in their call. The source made the active and inactive calls. Unless noted, calls follow the shape of the dose curve; as a rule, active = well fitted curve in the direction sought with a large enough effect in the repeat runs; inconclusive = weak or mixed curves; inactive = no such curve, though single readings can be large; an effect the other way counts as inactive or inconclusive.

The nature of test [1]: qHTS assay to identify small molecule antagonists of the retinoid acid receptor (RAR) signaling pathway - cell viability counter screen (AID 1159551). Also: nearly all actives have a fitted effect of over 35% in size. Also: potency is read from the fitted curve at half-maximal effect. The procedure, abridged: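 Cells (C3RL4) are plated, incubated overnight, dosed with compound in DMSO, then given retinol at 1 uM final. After 6 h at 37 C, CellTiter-Glo is added and luminescence read following 30 min at room temperature.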
For orientation: Quantitative high-throughput screening tests each substance at several concentrations.

A short description of test [2]: qHTS assay to identify small molecule antagonists of the estrogen related receptor (ERR) signaling pathway from Tox21 library - cell viability counter screen (AID 1224834). Also: nearly all actives have a fitted effect of over 30% in size. Also: potency is read from the fitted curve at half-maximal effect. The essentials:
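ERR cells, 2,000/well; 6 h settle at 37 C/5% CO2; pin-tool compound transfer in DMSO; 17.5 h at 37 C; CellTiter-Fluor, 30 min; fluorescence intensity.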

For test [3], the target named is Luciferin 4-monooxygenase (Photinus pyralis) (UniProt P08659). Description: qHTS assay to identify small molecule inhibitors of firefly luciferase (AID 1224835). Also: nearly all actives have a fitted effect of over 25% in size. Also: potency is read from the fitted curve at half-maximal effect. As to activity change, negative = inhibition: series mostly up to about 120 µM. The essentials:
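Quantitative HTS format; KM concentrations of both substrates. Purified P. pyralis FLuc activity quantified from luminescence images.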

A short description of test [4]: qHTS assay to identify small molecule agonists of the retinoic acid receptor (RAR) signaling pathway (AID 1159553). Also: potency is read from the fitted curve at half-maximal effect. The essentials: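 Seed C3RL4 reporter cells at 1,000 per well and incubate overnight at 37 C. Add compounds in DMSO, incubate 6 hr. Add luciferase reagent, wait 30 min at room temperature, read luminescence.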
The nature of test [5]: qHTS assay to identify small molecule antagonists of the estrogen related receptor (ERR) signaling pathway - cell viability counter screen (AID 1224818). Also: series mostly up to about 46 µM. The procedure, abridged: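 ERR cells, 2,000/well; 6 h settle at 37 C/5% CO2; compound pin transfer (DMSO); 17.5 h at 37 C; CellTiter-Fluor, 30 min, fluorescence read.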
Test [6] in a line: qHTS assay to identify small molecule antagonists of the estrogen related receptor signaling pathway with the pleiotropic PPARgamma coactivator (PGC) cell viability counter screen (AID 1224822; also: potency is read from the fitted curve at half-maximal effect; as to viability change, negative = cytotoxic: series mostly up to about 46 µM). The procedure, abridged:
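Multiplexed viability counter screen run in PGC/ERR cells treated with compounds for 17.5 h at 37 C; live-cell protease signal measured by CellTiter-Fluor fluorescence.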

The nature of test [7]: qHTS assay to identify small molecule antagonists of the estrogen related receptor (ERR) signaling pathway (AID 1224819;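 also: luminescence from an ERR-driven luciferase reporter measured with One-Glo reagent; series mostly up to about 46 µM; nearly all actives have a fitted effect of over 50% in size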). The essentials: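 qHTS in ERR cells, 2,000/well, 1536 format. Cpd (DMSO) added after 6 h settle, 18 h 37 C. One-Glo luminescence, 30 min RT.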
Test [8] is described as follows: qHTS assay to identify small molecule agonists of the estrogen related receptor signaling pathway with the pleiotropic PPARgamma coactivator (PGC) (AID 1224823). The essentials: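 Luminescence readout (One-Glo, 30 min RT) from PGC/ERR cell line treated 18 h at 37 C with pin-tool-delivered DMSO compound solutions; cells plated 6 h before dosing. Quantitative HTS format.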

The nature of test [9]: qHTS assay to identify small molecule antagonists of the retinoic acid receptor (RAR) signaling pathway (AID 1159552; also: nearly all actives have a fitted effect of over 50% in size; also: potency is read from the fitted curve at half-maximal effect). The essentials:
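Cells of the C3RL4 line were seeded, incubated overnight, then dosed with compounds in DMSO followed immediately by retinol (1 uM final). Six hours later luciferase detection reagent went in; signal was measured after 30 min at RT.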

For test [10], the system named is estrogen-related receptor alpha (ERRalpha) with PGC-1alpha coactivator, human. The test can be described thus: qHTS assay to identify small molecule antagonists of the estrogen related receptor signaling pathway with the pleiotropic PPARgamma coactivator (PGC) (AID 1224821; calls by dose curve;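 also: series mostly up to about 46 µM; lower luminescence signal means antagonism of PGC/ERR signalling; nearly all actives have a fitted effect of over 50% in size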). The procedure, abridged:
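PGC/ERR reporter cells; 6 h pre-incubation 37 C/5% CO2; pin-tool compound in DMSO, 18 h 37 C; One-Glo added, 30 min RT; luminescence read. qHTS antagonist mode.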
% is scaled to controls: 0 for no effect and ±100 for the full control effect.

Chain of Luciferin 4-monooxygenase (Photinus pyralis) (P08659 whole entry, looked up): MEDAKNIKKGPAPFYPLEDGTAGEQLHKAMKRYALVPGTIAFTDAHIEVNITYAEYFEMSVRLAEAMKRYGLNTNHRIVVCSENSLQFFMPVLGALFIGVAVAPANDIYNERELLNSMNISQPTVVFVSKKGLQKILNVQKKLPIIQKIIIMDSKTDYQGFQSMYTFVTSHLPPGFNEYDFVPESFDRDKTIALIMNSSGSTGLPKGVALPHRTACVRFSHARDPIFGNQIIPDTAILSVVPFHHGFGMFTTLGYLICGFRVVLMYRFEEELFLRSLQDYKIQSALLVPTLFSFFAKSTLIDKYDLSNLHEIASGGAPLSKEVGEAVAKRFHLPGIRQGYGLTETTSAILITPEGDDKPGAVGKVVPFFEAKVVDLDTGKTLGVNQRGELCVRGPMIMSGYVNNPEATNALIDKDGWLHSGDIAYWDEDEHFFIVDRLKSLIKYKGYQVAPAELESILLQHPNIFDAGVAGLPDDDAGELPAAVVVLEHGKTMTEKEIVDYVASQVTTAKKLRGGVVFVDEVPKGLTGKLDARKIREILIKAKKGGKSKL

Regarding `NCCCC(O)(P(=O)(O)O)P(=O)(O)O`, the Potency result in [1] and in test [2] was “inactive” in each case.

With `CCc1c(C(=O)O)c(=O)cnn1-c1ccc(Cl)cc1`, the Potency entry in test [1], in [2] and in [3] was “inactive” throughout.

In the case of `CC1CCCCN1CCCOC(=O)c1ccc(OC2CCCCC2)cc1` (centres undefined), the Potency entry in test [1], in test [4] and in test [3] was “inactive” each time.

As to `CCC1CCCCC1`, the Potency result in [1] and in test [2] was “inactive” throughout.

For `c1ccc2c(c1)CCC2`, the Potency result in test [1] and in test [2] was “inactive” each time.

Turning to `CN(C)CCCN1c2ccccc2CCc2ccccc21`, the Potency entry in test [1], in [5] and in test [6] was “inactive” each time.

Turning to `CC(CN(C)C)CN1c2ccccc2CCc2ccccc21` (centres undefined), the Potency result in test [1], in [5], in test [6] and in test [3] was “inactive” in each case.

In the case of `CCC(=O)OCCc1ccccc1`, the Potency result in test [1] and in test [2] was “inactive” in each case.

On to `C=CCCCCCCC=C`, for which the Potency entry in test [1] and in test [2] was “inactive” in each case.

For `Clc1cccnc1`, the Potency entry in [1], in test [2] and in [3] was “inactive” each time.

In the case of `CCCCCCCCCCCCCCNCCO`, the Potency entry in [1] and in test [2] was “inactive” each time.

On to `CCCCCCCC/C=C\CCCCCCCC(=O)NCc1ccc(O)c(OC)c1`, for which the Potency entry in test [1], in test [5], in [7], in [6], in test [2] and in [3] was “inactive” in each case. In addition, the outcome in [8] was inactive.

`CC(C(O)c1ccccc1)N(C)CCOC(c1ccccc1)c1ccccc1` (centres undefined): the Potency entry in test [1] and in test [3] was “inactive” throughout. Besides, the Potency in test [2] was 29.8 µM (active).

In the case of `CC(=O)OC1CCCCC1`, the Potency entry in test [1], in test [2] and in test [3] was “inactive” throughout.

As for `C=C(C)CCCC`, the Potency entry in test [1] and in [2] was “inactive” in each case.

In the case of `CC(=O)Nc1ccc(O)cc1`, the Potency entry in [1] and in [2] was “inactive” in each case.

`CSc1c(Cl)c(Cl)c(Cl)c(Cl)c1Cl`: the Potency result in test [1], in test [4] and in test [3] was “inactive” each time.

With `CCOC(/C=C(\C)CCC=C(C)C)OCC`, the Potency entry in [1], in [2] and in test [3] was “inactive” each time.

For `CN(C)CCCN1c2ccccc2Sc2ccc(C(F)(F)F)cc21`, the Potency entry in [1] and in test [3] was “inactive” in each case. Besides, the Potency in test [2] is 29.8 µM (active).

As for `CN1[C@@H]2CC[C@@H]1CC(OC(=O)C(CO)c1ccccc1)C2` (some centres undefined), the Potency result in [1] and in [2] was “inactive” in each case.

For `O=CC1CC1`, the Potency entry in test [1] and in test [2] was “inactive” each time.

As to `N#CSCSc1nc2ccccc2s1`, the figures for the Potency in test [1], in [2] and in [3] were 61.1 µM (active), 61.1 µM (active) and 35.6 µM (active), respectively.

`OCCCc1cccnc1`: the Potency entry in test [1], in test [2] and in [3] was “inactive” in each case.

With `O=C(O)CCCCCCC(=O)O`, the Potency entry in [1] and in test [2] was “inactive” in each case.

On to `O=S(=O)(O)c1cc(S(=O)(=O)O)c2ccc3c(S(=O)(=O)O)cc(S(=O)(=O)O)c4ccc1c2c43`, for which, in test [1], the activity change, negative = cytotoxicity is 4.17% [at 19 µM] (inactive). Moreover, in test [2], the viability change, negative = cytotoxic was 4.03% [at 19 µM] (inactive). Besides, the activity change, negative = inhibition in test [3] was -0.173% [at 23.6 µM] (inactive).

On to `CCCCCCC(C)Nc1ccc(Nc2ccccc2)cc1` (centres undefined), for which the Potency result in test [1], in [4] and in test [3] was “inactive” in each case.

As to `O=Cc1ccc(F)cc1`, the Potency entry in [1], in test [2] and in test [3] was “inactive” in each case.

On to `C=CC(=C)CCC=C(C)C`, for which the Potency entry in [1], in test [2] and in [3] was “inactive” throughout.

Regarding `Cc1cc(C)c(C=O)c(C)c1`, the Potency entry in test [1], in [2] and in [3] was “inactive” in each case.

With `CN(C)CCOC(c1ccccc1)c1ccccc1` (tested in a mixture with another compound), the Potency result in [1], in test [2] and in test [3] was “inactive” each time.

As for `CCOB(OCC)OCC`, the Potency entry in test [1] and in [3] was “inactive” in each case.

In the case of `COc1cccc(CCc2ccccc2OCC(CN(C)C)OC(=O)CCC(=O)O)c1` (centres undefined), the Potency result in test [1] and in test [3] was “inactive” throughout.

As for `CC(C)=C1CC[C@@H](C)CC1=O`, the Potency entry in test [1] and in test [3] was “inactive” throughout.

Consider `CC1=C(/C=C/C(C)=C/C=C/C(C)=C/C(=O)Nc2ccc(O)cc2)C(C)(C)CCC1`, for which the Potency result in [9] was “inactive and 29.8 µM (active)”; in test [4] it was 4.98 µM (active) and 2.66 µM (active); in test [6], 13.9 µM (active). Also, the molecule was classed as inactive in test [10] and in test [8]. The Potency result in test [3] was “inactive”.

In the case of `OCCCS`, the Potency result in test [1], in test [2] and in test [3] was “inactive” throughout.
